In all, about 340,000 compounds went through this assay and about 4,200 (1.2%) were called active.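 The calls were made as follows: active = inhibition above the mean of all tested compounds plus 3 SD (cut at about 24% in these data); inactive = the rest.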 The entries come from a sample that favours actives as a whole.
Target: Platelet-activating factor acetylhydrolase IB subunit alpha2 (Homo sapiens) (UniProt P68402)
Assay: inhibition of PAF acetylhydrolase 1b subunit 2 – biochemical, fluorescence polarization, human, primary screen (AID 492953);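 also: 0% = enzyme with DMSO and 100% = wells lacking PAFAH1B2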
Details: recombinant PAFAH1B2, FP-rhodamine activity probe, at 3.39 µM, active compounds read high

Chain of Platelet-activating factor acetylhydrolase IB subunit alpha2 (Homo sapiens) (P68402 whole entry, looked up): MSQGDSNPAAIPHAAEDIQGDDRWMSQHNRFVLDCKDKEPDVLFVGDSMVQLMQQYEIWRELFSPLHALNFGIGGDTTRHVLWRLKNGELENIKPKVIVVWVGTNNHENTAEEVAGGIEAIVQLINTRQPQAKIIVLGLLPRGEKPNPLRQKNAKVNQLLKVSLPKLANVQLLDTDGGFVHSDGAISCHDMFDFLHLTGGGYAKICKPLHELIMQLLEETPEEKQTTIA

inhibition, inactive:
CN1CCN(C(=O)CCc2ncc(C(F)(F)F)cc2Cl)CC1 -0.83%
Cc1ccc2c(O)c(Cc3ccccc3)c(=O)[nH]c2n1 0.81%
NNC(=O)CSc1nnc(-c2ccccc2)n1-c1ccccc1 17.7%
CC(OC(=O)/C=C/c1ccccc1)C(=O)NC1CCCCC1C (stereo not drawn) 1.18%
COc1ccc(C2c3c(C)nn(-c4ccccc4)c3NC(=O)N2c2ccccc2)cc1 (stereo not drawn) 0.39%
COc1ccc(CCn2nnnc2C(c2ccccc2)N2CCN(C)CC2)cc1OC (stereo not drawn) 2.25%
COc1cc(C(=O)NCC(=O)NCCSc2ccc(Br)cc2)cc(OC)c1OC 18.7%
COc1cc(Cl)c(C)cc1NC(=O)COC(=O)c1cc(SC)ccc1Cl -3.93%
COc1ccccc1N1CCN(C(=O)c2ccc(Cl)c(S(=O)(=O)N3CCCC3)c2)CC1 2.58%
CCn1c(CNC(=O)c2cc(OC)c(OC)c(OC)c2)cc2cc(C)ccc21 2.65%
CC(C)CNC(=O)C1CCCN(S(=O)(=O)c2ccc(-n3cnnn3)cc2)C1 (stereo not drawn) 5.01%
CCCCCCSc1nsc(N)n1 3.17%
Oc1oc(-c2ccccc2Br)nc1/C=N/c1ccccn1 1.69%
CCC(=O)Nc1nnc(S(=O)(=O)N(CC(C)C)c2ccccc2)s1 17.8%
COc1cc(CNc2ncn[nH]2)ccc1OCc1ccccc1C -0.89%
COc1ccc(CCNC(=S)N2CCN(S(=O)(=O)c3ccc(Cl)cc3)CC2)cc1 11.4%
Cc1nn(-c2ccc(F)cc2)c(Cl)c1/C=C(/CCC(=O)O)c1nc2ccccc2s1 4.71%
CCOc1ccc(CC(=O)NCCS(=O)(=O)N2CCN(c3ccccc3)CC2)cc1 1.28%
CCCc1[nH]nc2c1C(c1ccc(Br)s1)C(C#N)=C(N)O2 (stereo not drawn) 19.3%
Cc1cc[n+](-c2[nH]c(=O)sc2/C=N/NC(=O)c2ccccc2[O-])cc1C 8.46%
O=C(Nc1ccccc1)Oc1cccc2cccnc12 3.18%
O=C(Nc1ccccc1)N1CCC(C(=O)N2CCN(Cc3ccccc3)CC2)CC1 0.85%
CCCc1cc(=O)[nH]c(SCc2cc(=O)oc3c(C)c(C)ccc23)n1 -0.37%
CCN(CC(=O)Nc1c(F)cccc1F)C(=O)c1ccc(-c2ccccc2)cc1 3.05%
NS(=O)(=O)c1ccc(CCNC(=O)c2ccc(Cl)cc2[N+](=O)[O-])cc1 -2.98%
COc1cccc(CNn2cn[nH]c2=S)c1OCc1ccccc1 0.39%
COCC1CCN(C(=O)C2CCC(=O)N(Cc3cccc(C(F)(F)F)c3)C2)CC1 (stereo not drawn) -0.17%
C=CCC[C@H](Cc1ccc(F)cc1)C(=O)OC[C@@H](NC(=O)[C@@H](CC=C)CC(=O)N[C@H](CO)Cc1ccccc1)C(C)(C)C 13.2%
CC(C)C(c1nnnn1CCc1ccccc1)N1CCN(C(=O)c2ccco2)CC1 (stereo not drawn) 3.54%
CCOC(=O)c1c(NC(=O)CSc2cn(CC)c3ccccc23)sc2c1CCC2 -2.98%
CC(=O)OCC(=O)C1(O)CCC2C3CC(C)C4=CC(=O)CCC4(C)C3C(O)CC21C (stereo not drawn) 1.34%
CC(=O)N1CCOc2ccc(S(=O)(=O)N3CCN(c4cccc(C(F)(F)F)c4)CC3)cc21 3.14%
CN(C)S(=O)(=O)c1cccc(C(=O)OCC(=O)N2CCCC2=O)c1 0.79%
Cc1ccc(C(=O)NCC(=O)OCC(=O)NC2CCCCCCC2)cc1 -0.8%
COc1ccc(C(=O)NNS(=O)(=O)c2ccc(C)cc2)cc1 6.56%
COc1ccc2c(c1)c(=Cc1ccc(N(C)C)cc1)c1cc(-c3ccccc3)[n+](C)n12 -27.4%
C=CCn1c(-c2ccc3[nH]c(C)c(C)c3c2)n[nH]c1=S -1.88%
CC(Oc1ccc(Cl)cc1)C(=O)Nc1ncccn1 (stereo not drawn) 5.55%
Cc1cnc(NC(=O)CSc2nnc(-c3ccccc3)n2Cc2ccccc2)s1 7.97%
Cc1nc2nc(C)c(NS(=O)(=O)c3ccc(C(C)(C)C)cc3)c(=O)n2[nH]1 16.3%
O=C(CN1C(=O)CSC1=O)N1CCCC(Nc2ccc(F)cc2)C1 (stereo not drawn) -1.15%
CC1=NN(/C(=N\c2nnc(C)s2)Nc2ccccc2)[C@H](c2ccc(C)cc2)S1 6.77%
CCc1nnc(NC(=O)c2cccc(S(=O)(=O)N(C)c3ccc(OC)cc3)c2)s1 10.2%
CCOc1ccc(NC(=O)CSc2nc3ccccc3c(=O)n2Cc2cccs2)cc1 6.05%
Cc1ccc(C(=O)COC(=O)CCN2C(=O)C3C4CC(C(Br)C4Br)C3C2=O)cc1 (stereo not drawn) -1.23%
CC[n+]1c(C)n(-c2ccccc2)c2ccc(NC(C)=O)cc21 1.05%
CC(C)(C)c1cc(CN2CCN(CCC#N)CC2)cc(C(C)(C)C)c1O 1.53%
Cc1ccc(C(=O)OCC(=O)NCc2ccc3c(c2)OCO3)s1 -1.11%
CN(Cc1cc2cc(F)ccc2[nH]1)Cc1nc(-c2cnccn2)no1 3.21%
Cc1ccc(NS(=O)(=O)c2ccc3c(c2)n(C)c(=O)c(=O)n3C)c(C)c1 0.65%
C/C(=N\Nc1ccc(Cl)nn1)c1ccccc1O -0.23%
O=C(CNC(=O)c1ccc(-c2ccccc2)cc1)OCc1ccc(Cl)cc1 1.38%
Cc1cccc(NC(=O)Cc2ccc(Br)cc2)n1 8.34%
CCCCN(C(=O)/C=C/c1ccco1)c1c(N)n(CC(C)C)c(=O)[nH]c1=O -1.15%
COc1ccc(C(=O)NNC(=O)c2cc(C)[nH]n2)cc1 5.54%
Cc1cccc(C=CC(=O)c2ccc(Cl)cc2)c1 -1.7%
Cn1cnnc1SCC(=O)NNC(=O)COc1ccc(Br)cc1 8.93%
Cc1ccc(C(=O)CN2C(=O)NC3(CCOc4ccccc43)C2=O)s1 (stereo not drawn) -1.4%
CC1CCC(NC(=O)CNC(=O)c2ccc3ccccc3c2)CC1 (stereo not drawn) 7.58%
CC1(C)Cc2ccccc2-c2nc(CN3CCOCC3)[nH]c(=O)c21 6.87%
CCCSc1nsc(N)n1 3.46%
Cc1ccsc1-c1nc(CSCC(=O)NCCN2CCCC2)c(C)o1 0.8%
O=C1Nc2cc(Cl)c(Cl)cc2N(O)N1c1cc(Cl)cc(Cl)c1 6.99%
COCCSc1nnc(NC(=O)c2cc(OC)c(OC)cc2[N+](=O)[O-])s1 4.45%
COc1ccccc1CCNC(=O)C1CCN(C(=O)/C=C/c2ccccc2)CC1 10.8%
COCCn1c(Cc2cccn2C)nnc1SCC(=O)Nc1nccs1 -1.79%
CCOC(=O)C1CCN(C(=O)Nc2ccc(Cl)cc2)CC1 2.4%
CC(=O)c1cccc(NC(=O)N2CCCC2C(=O)NCCc2ccccc2)c1 (stereo not drawn) 4.97%
O=C(CCNS(=O)(=O)c1ccc(Br)cc1)NCC1CCCO1 (stereo not drawn) 7.29%
Cc1cc(OC(=O)c2ccc(OC(C)C)cc2)c([N+](=O)[O-])c(=O)[nH]1 1.4%
O=C(CCNC(=O)C1CCN(S(=O)(=O)c2ccccc2)CC1)NC1CC1 1.71%
CN(CC(=O)Nc1ccc(Cl)cc1)C(=O)c1ccc(COc2ccccc2)cc1 7.71%
CC(NC(=O)COC(=O)c1cc(=O)[nH]c2ccccc12)c1ccccc1 (stereo not drawn) 6.8%
CCc1ccc(NC(=O)NC(C)c2ccc3c(c2)OCO3)cc1 (stereo not drawn) 4.07%

inhibition, active:
Cc1cc(F)ccc1S(=O)(=O)Nc1ncnc2scc(-c3ccc(F)cc3)c12 36.1%
O=C(O)c1cc(S(=O)(=O)N2CCCCCC2)c(Cl)cc1Cl 24.3%
O=C(CNCc1ccc(F)cc1)Nc1ccccc1-c1ccccc1 24.4%
Nc1scc(-c2ccncc2)c1Cl 89.9%
Cc1ccc(SCC(=O)Nc2ncc(C)s2)cc1 26.1%
COc1ccccc1C(=O)NCC(=O)NCCSc1ccc(Br)cc1 27.3%
CCc1ccc(S(=O)(=O)Nc2cc3c(cc2N2CCCCC2)n(C)c(=O)c(=O)n3C)cc1 28.5%
C=CCO/N=C(\C)c1c(O)c(C)c(-c2ccccc2)n(-c2ccccc2)c1=O 31.5%
N#Cc1ccc(C(c2nnnn2CCc2ccccc2)N2CCCCCC2)cc1 (stereo not drawn) 25.7%
N/C(=N\OC(=O)CCc1ccccc1)c1ccc(Cl)cc1 63.8%
CCOC(=O)C1Sc2[nH]c(=O)sc2C(c2ccc(Cl)cc2)C1C(=O)OCC (stereo not drawn) 27%
Cc1ccsc1C(=O)NNC(=O)COc1ccc(Br)cc1 24.9%
O=C(NCCc1ccc(Cl)cc1Cl)c1cc([N+](=O)[O-])c[nH]c1=O 57%
Cc1ccc(S(=O)(=O)NCCC(c2ccccc2)c2ccccc2)cc1C(=O)O 29%
O=S1(=O)CCO[C@H]2Cc3ccccc3[C@H]2N1Cc1ccccc1 27.8%
O=C1COc2ccc(S(=O)(=O)Nc3ccc(OC(F)(F)F)cc3)cc2N1 41.6%
CC(C)(C)NC(=O)c1cccc(NC(=O)Cc2ccc(Br)cc2)c1 28.1%
O=c1ccc2c(-c3ccccc3S(=O)(=O)O)c3ccc(O)c(O)c3oc-2c1O 26.6%
CCc1ccc2[nH]c(=O)c(Cc3ccccc3)c(O)c2c1 24.7%
